# In the supplement of paper PMC6555819:
# Key:
# Test in all cases: PBM binding z-score (relative to random genomic background probes); higher = stronger binding; sequences stand for … in GC…GCGATTGACAGCGTAGAATGAAGG
# [1] = system: PPARg:RXRa DBDmut IVT, anti-RXR (DBD mutation: RXRa K156A/R161A, NR concentration 270 nM, RXRa partner concentration 90 nM)
# Method in brief: (§1)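 Binding z-scores were set against random background probes. The data came from custom Agilent 4×180K protein-binding microarrays carrying double-stranded probes with 34-nt variable regions, incubated 1 h with ligand-free nuclear receptor dimers. Partner-specific antibodies detected binding, and scanned fluorescence was regression-normalized.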
# [2] = system: PPARg:RXRa IVT, anti-PPARg (NR concentration 270 nM, RXRa partner concentration 90 nM)
# Method in brief: as §1
# [3] = system: PPARg DBDmut:RXRa IVT, anti-PPARg (DBD mutation: PPARg1 K132A/R137A, NR concentration 270 nM, RXRa partner concentration 90 nM)
# Method in brief: as §1
# [4] = system: PPARg DBDmut IVT, anti-PPARg (DBD mutation: PPARg1 K132A/R137A, NR concentration 270 nM)
# Method in brief: as §1
# [5] = system: PPARg homodimer (NR concentration 180 nM)
# Method in brief: as §1
# [6] = system: PXR:RXRa (NR concentration 270 nM, RXRa partner concentration 90 nM)
# Method in brief: as §1
# [7] = system: PXR homodimer (NR concentration 270 nM)
# Method in brief: as §1
# [8] = system: RARa:RXR (NR concentration 270 nM, RXRa partner concentration 90 nM)
# Method in brief: as §1
# [9] = system: RARa homodimer (NR concentration 270 nM)
# Method in brief: as §1
# [10] = system: RARb:RXRa (NR concentration 270 nM, RXRa partner concentration 90 nM)
# Method in brief: as §1
Sequence,PBM binding z-score [1],PBM binding z-score [2],PBM binding z-score [3],PBM binding z-score [4],PBM binding z-score [5],PBM binding z-score [6],PBM binding z-score [7],PBM binding z-score [8],PBM binding z-score [9],PBM binding z-score [10]
CAAACTAGTTCACCGGAAGGTCAAAGTCCGCATG,2.4,2.7,0.634,0.566,3.3,5.22,3,5.72,1.73,4.36
CCGACTGGGGGAGAAAGGTTACCATACCATCCGG,1.08,2.68,1.16,2.68,1.76,2,0.501,2.74,0.727,1.68
CGAACTAGGTCAACCAGGACAGTGAATACATTGA,8.5,8.35,1.56,1.35,1.73,2.02,0.839,2.3,0.835,4.17
TCAATGAGGTTAAAGATCAGGGAACGTGGCGTCG,2.63,2.57,0.383,0.398,0.433,1.83,-0.0283,3.15,0.278,2.04
CCAACTAGGTCAGAACAGGACAGTGAAGGATGAT,6.64,6.66,2.08,1.17,1.73,1.13,0.914,2.07,1.58,2.98
GCTTGTAGATCAAGGGTAAGAAAGACTAAGCTAA,1.15,1.03,-0.364,-0.778,0.0991,-0.426,-0.45,-0.346,-0.786,-0.0761
AGTCAAAGTTCACCAGGTAACGTAAGATTCAGCT,1.37,4,1.09,1.39,3.02,4.67,2.63,4.15,1.72,5.18
ATACCAAGGTGATCGTGAAGTCGTTGATACTAAC,0.462,1.26,0.643,0.615,0.766,0.468,-0.0567,0.548,0.427,0.582
CGAACGAGGGCATGGGTTGATAGCAAATGCCGAT,2.5,2.69,-0.338,0.301,0.704,0.517,0.232,0.938,-0.224,2.05
CGAACTAGGTCAGAACGGGACAGTGAAGGATGAT,6.92,7.17,2.46,2.6,1.57,0.217,-0.225,0.856,-0.237,2.75
TGAATGAGGTTATAAGATAAGGGAACGTTGCAAA,0.589,1.42,1.45,0.957,0.436,0.669,0.0149,1.32,-0.0101,1.04
GCTGCTGGGTCAGGTTGGTCAGCTAACGGGTACG,1.8,1.47,-0.97,-0.347,0.551,0.0327,-0.0848,0.539,-0.315,2.84
ATCGATAGGTCGACGAGGTGAGTATACACCGTTT,-0.138,0.962,0.958,-0.138,0.219,0.735,0.0845,1.6,0.235,1.65
AGTCAAAGTTCATGACGAGGTAACGTAAAGCACG,0.137,3.44,1.06,1.37,3.26,4.93,1.98,4.61,0.824,4.84
AGAACGAGGGCACGGTGAGTTGATAGCAGAGTAG,3.46,4.14,1.46,0.552,0.477,1.76,0.0665,1.27,-0.263,2.75
GCATATAGGTAATACAAGGTGAAGGTCCGATTGT,4.57,3.17,0.671,0.932,0.421,0.391,0.248,1.23,0.491,0.573
TAGCCTCGGTCAGATCGGGCCAGTATACGCTATA,-1.11,-0.335,-0.636,-1.63,-1.18,-0.533,-1.31,-0.301,-1.52,1.78
CAGCCTAGGTCAGGGCCAATATAGGAGGAACGTT,1.3,1.88,-0.288,-1.23,0.413,0.404,-0.114,0.941,0.127,3.5
CGAACGAGGGCATTAGTTGATAGCAAATGCCGAT,2.78,1.35,-1.12,-0.313,-0.0468,0.174,0.377,0.239,-0.278,1.51
CCTACTGGGCCACGAAAGCTCATTGATTCAGTGA,5.87,5.08,0.172,0.266,-0.477,-0.923,-0.798,-0.778,-0.375,-0.0436
TGAATGAGGTTAAAGATCGGGGAACGTGGCGTCG,2.68,3.12,1.11,-0.0519,0.857,1.55,0.231,2.5,0.262,2.15
CCTAGCAGGCCAATCTGGGTCACCCAAGGCTTGA,3.64,4.92,-0.253,-1.35,0.456,1.03,-0.451,1.59,-0.135,1.62
CGTCCAAGGTCATAGAAGGTCAGTGAAGACAGAT,3.2,4.17,0.653,0.867,2.94,6.39,3.15,5.72,1.77,5.41
TATCCAGGGTCAAAGGCCAGAGTACGAATGTCGA,2.23,4.91,0.174,1.96,2.06,4.77,0.563,6.33,1.05,4.55

Sequence,PBM binding z-score [1],PBM binding z-score [2],PBM binding z-score [3],PBM binding z-score [4],PBM binding z-score [5],PBM binding z-score [6],PBM binding z-score [7],PBM binding z-score [8],PBM binding z-score [9],PBM binding z-score [10]
ATCTCTAGGTAACAAGTTAAGTGAAAGAGAGGAC,3.26,2.85,1.87,1.54,0.926,0.289,0.574,0.842,0.894,0.723
CTACCAAGGTGAACAAGGTCGTCGATTACTATTC,2.69,2.94,0.293,-0.426,1.09,2.61,0.761,2.65,0.41,2.27
CGAACTAGGTCATGGACAGGACAGTGAATAGTAA,8.1,8.31,3.01,0.998,1.68,1.65,-0.17,2.55,0.249,3.88
TCATATAGGTAAACAGGTTAAAGTCCGTAAGTTA,4.76,4.3,1.02,1.02,1.31,1.29,0.911,1.79,1.77,0.998
CGAACGAGGGCATGAGTGGATAGCAAATGCCGAT,2.74,1.85,-0.478,-0.831,-0.474,0.213,-0.305,0.373,-0.274,1.91
ATATGTAGGTTACATCCGGGTCATTCGGGCTATG,7.29,7.46,3.23,1.74,1.58,3.48,1.47,3.61,0.896,2.27
CTCGAAAGGTCGGTTGAAGTGAGTATACGGATAA,-0.0991,0.86,0.362,0.582,0.716,1.17,0.13,1.38,0.453,3
TCATATAGGTAAACGGTGAAAGTCGGTGTGGTAA,4.37,3.34,1.61,0.702,0.811,0.39,0.405,0.111,0.67,0.522
ACAGACAGGTTATGAAGGTAACTCAGGCTATCAT,0.3,0.659,0.714,0.581,0.432,0.377,0.271,0.863,0.217,0.899
CGAACTCGGTCATCCAGGACAGTGAATACATTGA,3.58,2.52,0.285,0.0941,0.363,0.205,-0.0652,0.856,0.205,2.31
TAGCCTAGGTCAGATCGGGCAAGTATACGCTATA,0.264,1.08,-0.209,-0.848,-0.0891,0.344,-0.431,1.06,-0.377,2.99
CGAACTCGGTCAAGGACAGTGAATCTCCGCACGC,3.2,2.25,-0.0732,-0.272,-0.336,0.0143,-0.196,0.378,-0.323,2.62
AGTCAAAGTTCAGGACGAGGTAACGTAAAGCACG,-0.443,2.06,0.129,0.321,1.91,2.94,0.827,2.8,0.702,4.26
TAGCCTAGGTCATGGGCCAGTATCCCACGCGAAC,1.1,3.14,0.396,-0.233,1.33,1.43,-0.353,2.55,-0.117,3.74
TAGCCTAGGTCCGATCGGGCCAGTATACGCTATA,-1.07,-0.553,-0.601,-1.51,-1.58,-1.01,-1.16,-1.17,-1.53,-1
AATACAGGGTCACTAGGCCAGAATAGGTACGAAT,3.44,5.78,1.66,1.79,2.05,3.16,0.787,4.21,1.45,4.27
CCTAGCAGGCCAGGGGCACTCAAGCATTTCGCTT,0.0628,-0.609,-1.68,-1.6,-1.02,-0.801,-0.66,-0.684,-1.15,0.377
ATCGAAGGGTCGACGAGGTGAGTATACACCGTTT,-0.299,0.882,-0.145,0.665,0.411,1.11,-0.598,2.02,-0.471,2.3
TTACCAAGGTGAAGGTCGGTGATCCCTCTGTAGA,1.69,2.91,-0.0946,-0.454,0.55,0.481,-0.271,1.28,0.175,1.96
GCTTACGGGTCAAAGATTATAGCATGAATAGAAT,3.85,3.76,1.41,1.16,1.35,3.23,-0.0668,4.47,0.373,3.39
AGAACGAGGGCACGCTGAGTTGGTAGCAGAGTAG,4.25,3.68,0.349,-0.628,-0.387,0.612,-0.377,0.517,-1.12,2.46
TCTTGTAGATCAAGCAGGTTAATAAAGCCTGAGT,1.48,0.498,-0.163,0.466,0.27,0.447,0.326,0.406,0.125,-0.0389
TATACAGGGTCAATGGCCAGAGTACGAATGTCGA,1.79,3.99,1.48,1.03,1.97,3.23,0.633,3.75,0.771,4.05
TAGCCTAGGTCATGCGGGCCTGTATAGTGTCGGC,1.65,2.76,-0.075,-0.309,0.586,1.27,-0.864,2.14,-0.78,3.55
